Assay results: PubChem BioAssay (NCI)
The panel holds about 79,000 compounds, 15% with a hit somewhere; the sample as a whole holds those more often. Calls of active or inactive are those of the source. Cut-off read from the data, not from the text of the source: active = growth inhibition above about 70%; inactive = the rest.

Columns and labels:
[1] = NCI Yeast Anticancer Drug Screen. Data for the rad52 strain (AID 147);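 note: 0% = growth of vehicle-treated control cultures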; conditions: S. cerevisiae rad52 mutant growth inhibition, active compounds read high
Procedure, shortened: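 Vehicle-treated cultures served as the reference for growth inhibition of compound-exposed yeast bearing a DNA repair mutation.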

[2] = NCI Yeast Anticancer Drug Screen. Data for the mgt1 strain (AID 153); conditions: S. cerevisiae mgt1 mutant growth inhibition, active compounds read high
Procedure, shortened: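 mgt1 strain exposed; growth vs vehicle control recorded as inhibition.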

[3] = NCI Yeast Anticancer Drug Screen. Data for the rad50 strain (AID 155);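 note: 0% = growth of vehicle-only cultures of the same strain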; conditions: S. cerevisiae rad50 strain growth inhibition, active compounds read high
Procedure, shortened: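 Growth of the mutant yeast was measured after compound exposure and referenced to vehicle-treated cultures.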

[4] = NCI Yeast Anticancer Drug Screen. Data for the mec2-1 strain (AID 157); conditions: S. cerevisiae mec2-1 strain, active compounds read high
Procedure, shortened: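 Vehicle-treated cultures served as reference for growth inhibition of compound-exposed mec2-1 yeast.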

[5] = NCI Yeast Anticancer Drug Screen. Data for the rad14 strain (AID 159);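 note: 0% = growth of vehicle-treated control cultures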; conditions: S. cerevisiae rad14 strain growth inhibition, active compounds read high
Procedure, shortened: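 Here, inhibition of yeast growth was measured after compound exposure, using a strain with a genetic defect in DNA damage repair and vehicle-treated cultures as the reference.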

[6] = NCI Yeast Anticancer Drug Screen. Data for the sgs1 mgt1 strain (AID 161);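 note: 0% = growth of cultures given vehicle only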; conditions: S. cerevisiae sgs1 mgt1 strain, active compounds read high
Procedure, shortened: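 Read-out: growth inhibition vs vehicle controls. Cells: mutant yeast strain deficient in DNA damage repair.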

[7] = NCI Yeast Anticancer Drug Screen. Data for the cln2 rad14 strain (AID 165);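 note: 0% = growth equal to vehicle treated cultures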; conditions: S. cerevisiae cln2 rad14 strain, active compounds read high
Procedure, shortened: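 Each compound was tested on cln2 rad14 yeast. Inhibition of growth was calculated against vehicle-exposed controls.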

[8] = NCI Yeast Anticancer Drug Screen. Data for the bub3 strain (AID 167); conditions: S. cerevisiae bub3 mutant strain, active compounds read high
Procedure, shortened: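 Whole-cell yeast assay. The mutant strain was incubated with compounds, and growth inhibition was determined by comparison with vehicle-treated cells.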

[9] = NCI Yeast Anticancer Drug Screen. Data for the wt2 strain (AID 169);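 note: 0% = growth of vehicle-treated yeast cultures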; conditions: S. cerevisiae wt2 strain growth inhibition, active compounds read high
Procedure, shortened: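 Inhibition of yeast growth was determined after compound treatment, normalised to controls receiving only vehicle.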

[10] = NCI Yeast Anticancer Drug Screen. Data for the mlh1 strain (AID 171);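 note: 0% = growth of vehicle-treated control cultures of the same strain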; conditions: S. cerevisiae mlh1 strain growth inhibition, active compounds read high
Procedure, shortened: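 Vehicle-normalised growth inhibition of a repair- or checkpoint-altered yeast strain following compound treatment.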

[11] = NCI Yeast Anticancer Drug Screen. Data for the sgs1 strain (AID 173);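 note: 0% = growth of vehicle-only control cultures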; conditions: S. cerevisiae sgs1 mutant, active compounds read high
Procedure, shortened: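 Screen format: yeast with repair or checkpoint alterations, compound exposure, growth read relative to vehicle.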

[12] = NCI Yeast Anticancer Drug Screen. Data for the mlh1 rad18 strain (AID 175); conditions: S. cerevisiae mlh1 rad18 strain growth inhibition, active compounds read high
Procedure, shortened: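 Vehicle-treated cultures served as the reference for growth inhibition in a yeast strain carrying DNA damage repair alterations exposed to each compound.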

[13] = NCI Yeast Anticancer Drug Screen. Data for the rad18 strain (AID 177); conditions: S. cerevisiae rad18 mutant growth inhibition, active compounds read high
Procedure, shortened: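 Test articles were incubated with altered yeast defective in DNA damage repair. Results are given as inhibition of growth versus vehicle.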

[14] = at 5.0 µM (retest, dose inferred, filed as 0.5)
[15] = at 50.0 µM (retest, dose inferred, filed as 5.0)

Measured: growth inhibition

NC(=O)C(=O)NNc1ccccc1
active: [1]; at 33.0 µM 85% | [1]; at 100.0 µM 98% | [2]; at 33.0 µM 76% | [2]; at 100.0 µM 97% | [3]; at 33.0 µM 75% | [3]; at 50.0 µM 95.5% | [3]; at 100.0 µM 97% | [4]; at 33.0 µM 81% | [4]; at 50.0 µM 83.8% | [4]; at 100.0 µM 97% | [5]; at 100.0 µM 98% | [6]; [15] 78% | [6]; at 50.0 µM 90.5% | [7]; at 50.0 µM 80.8% | [8]; at 33.0 µM 95% | [8]; at 50.0 µM 92.2% | [8]; at 100.0 µM 97% | [9]; at 100.0 µM 97% | [10]; at 33.0 µM 75% | [10]; at 100.0 µM 98% | [11]; at 33.0 µM 92% | [11]; at 100.0 µM 98% | [12]; [15] 89% | [12]; at 50.0 µM 82.7% | [13]; at 33.0 µM 92% | [13]; at 100.0 µM 97%
inactive: [1]; at 1.2 µM 4% | [1]; at 3.7 µM 12% | [1]; at 11.0 µM 39% | [2]; at 1.2 µM 5% | [2]; at 3.7 µM 10% | [2]; at 11.0 µM 28% | [3]; at 1.2 µM 1% | [3]; at 3.7 µM 6% | [3]; [14] 9% | [3]; at 11.0 µM 31% | [3]; [15] 49% | [4]; at 1.2 µM 0% | [4]; at 3.7 µM 6% | [4]; [14] -1% | [4]; at 11.0 µM 48% | [4]; [15] 4% | [5]; at 1.2 µM 1% | [5]; at 3.7 µM 0% | [5]; at 11.0 µM 13% | [5]; at 33.0 µM 66% | [6]; [14] 8% | [7]; [14] 9% | [7]; [15] 32% | [8]; at 1.2 µM -3% | [8]; at 3.7 µM 6% | [8]; [14] 27% | [8]; at 11.0 µM 64% | [8]; [15] 66% | [9]; at 1.2 µM 3% | [9]; at 3.7 µM 13% | [9]; at 11.0 µM 34% | [9]; at 33.0 µM 60% | [10]; at 1.2 µM 3% | [10]; at 3.7 µM 5% | [10]; at 11.0 µM 31% | [11]; at 1.2 µM 3% | [11]; at 3.7 µM 14% | [11]; at 11.0 µM 59% | [12]; [14] 45% | [13]; at 1.2 µM 6% | [13]; at 3.7 µM 17% | [13]; at 11.0 µM 65%
